Data from PubChem BioAssay (NCI).
The panel holds about 79,000 compounds, 15% with a hit somewhere; the sample as a whole holds those more often. Active and inactive are the calls of the source. Rule as the data show it: active = growth inhibition above about 70%; inactive = the rest.

What was measured:
[1] = NCI Yeast Anticancer Drug Screen. Data for the rad50 strain (AID 155);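 also: 0% = growth of vehicle-only cultures of the same strain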; conditions: S. cerevisiae rad50 strain growth inhibition, active compounds read high
How it was run: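 Inhibition values express reduced yeast growth in compound-treated cultures relative to vehicle-treated controls.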

[2] = NCI Yeast Anticancer Drug Screen. Data for the mec2-1 strain (AID 157); conditions: S. cerevisiae mec2-1 strain, active compounds read high
How it was run: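 Using mec2-1 yeast: add compound, measure growth, express inhibition versus vehicle-treated cultures.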

[3] = NCI Yeast Anticancer Drug Screen. Data for the sgs1 mgt1 strain (AID 161);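 also: 0% = growth of cultures given vehicle only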; conditions: S. cerevisiae sgs1 mgt1 strain, active compounds read high
How it was run: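 Compounds are added to genetically altered yeast, and growth is compared with cultures given vehicle alone to give percent inhibition.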

[4] = NCI Yeast Anticancer Drug Screen. Data for the cln2 rad14 strain (AID 165);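 also: 0% = growth equal to vehicle treated cultures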; conditions: S. cerevisiae cln2 rad14 strain, active compounds read high
How it was run: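 Yeast strain cln2 rad14, bearing defects in cell cycle control and DNA repair, serves as the test system; values reflect growth inhibition compared with vehicle.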

[5] = NCI Yeast Anticancer Drug Screen. Data for the bub3 strain (AID 167); conditions: S. cerevisiae bub3 mutant strain, active compounds read high
How it was run: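 Steps: expose the mutant yeast strain to compound; grow alongside vehicle-treated cultures; measure growth; express inhibition against the vehicle cultures.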

[6] = NCI Yeast Anticancer Drug Screen. Data for the mlh1 rad18 strain (AID 175); conditions: S. cerevisiae mlh1 rad18 strain growth inhibition, active compounds read high
How it was run: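 Steps: expose repair-defective yeast to compound; measure growth; express inhibition against vehicle-treated controls.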

[7] = at 5.0 µM (retest, dose inferred, filed as 0.5)
[8] = at 50.0 µM (retest, dose inferred, filed as 5.0)

Measured: growth inhibition

c1ccc2c(Nc3ccc(Oc4ccc(Nc5c6ccccc6nc6ccccc56)cc4)cc3)c3ccccc3nc2c1
active: [1]; [8] 99% | [1]; at 50.0 µM 82.8% | [2]; [8] 100% | [3]; [8] 99% | [4]; [8] 99% | [5]; [8] 99% | [6]; [8] 99%
inactive: [1]; [7] 50% | [2]; [7] 8% | [2]; at 50.0 µM 6.6% | [3]; [7] 31% | [3]; at 50.0 µM -22.9% | [4]; [7] 6% | [4]; at 50.0 µM 6.45% | [5]; [7] 10% | [5]; at 50.0 µM -1.8% | [6]; [7] 20% | [6]; at 50.0 µM 10.3%

CCCCCCCC(=O)/C=C/c1ccc(C)cc1
inactive: [1]; [7] -161% | [1]; [8] -136% | [1]; at 50.0 µM 56.8% | [2]; [7] -54% | [2]; [8] -50% | [2]; at 50.0 µM 44.1% | [3]; [7] -69% | [3]; [8] -65% | [3]; at 50.0 µM 67.6% | [4]; [7] -62% | [4]; [8] -86% | [4]; at 50.0 µM 30.2% | [5]; [7] -61% | [5]; [8] -47% | [5]; at 50.0 µM 65.8% | [6]; [7] -128% | [6]; [8] -119% | [6]; at 50.0 µM 45%

COc1ccc(C2CC(=O)CC(=O)C2)cc1
inactive: [1]; [7] -6% | [1]; [8] -23% | [1]; at 50.0 µM 65.2% | [2]; [7] 5% | [2]; [8] -8% | [2]; at 50.0 µM 10.1% | [3]; [7] -7% | [3]; [8] 2% | [3]; at 50.0 µM 32.5% | [4]; [7] -64% | [4]; [8] -20% | [4]; at 50.0 µM -3.35% | [5]; [7] -25% | [5]; [8] -15% | [5]; at 50.0 µM 16% | [6]; [7] -12% | [6]; [8] 0% | [6]; at 50.0 µM 55.5%

CCNc1cc(N)[n+](CC)c2n[nH]c(/N=C/c3cc(Cl)cc(Cl)c3O)c12
active: [1]; [8] 80% | [1]; at 50.0 µM 88% | [2]; [8] 77% | [2]; at 50.0 µM 87.5% | [3]; [8] 98% | [3]; at 50.0 µM 89.8% | [4]; [8] 98% | [4]; at 50.0 µM 79.9% | [5]; [7] 87% | [5]; [8] 97% | [5]; at 50.0 µM 90.3% | [6]; [8] 78% | [6]; at 50.0 µM 88.2%
inactive: [1]; [7] 37% | [2]; [7] 26% | [3]; [7] 41% | [4]; [7] 63% | [6]; [7] 37%

Oc1ccc[nH]c1=S
inactive: [1]; [7] 19% | [1]; [8] 18% | [1]; at 50.0 µM 18.4% | [2]; [7] 6% | [2]; [8] 12% | [2]; at 50.0 µM 12.2% | [3]; [7] 3% | [3]; [8] -34% | [4]; [7] 8% | [4]; [8] -4% | [4]; at 50.0 µM -8.7% | [5]; [7] 13% | [5]; [8] -2% | [6]; [7] 23% | [6]; [8] 12%
active: [3]; at 50.0 µM 85.2% | [5]; at 50.0 µM 74.5% | [6]; at 50.0 µM 90.9%

N#CC1=CN(Cc2ccccc2)C(C#Cc2ccccc2)C=C1 (stereo not given)
active: [2]; at 50.0 µM 88.2% | [3]; at 50.0 µM 82.2% | [5]; at 50.0 µM 91% | [6]; at 50.0 µM 83.2%
inactive: [1]; [7] 1% | [1]; [8] -1% | [1]; at 50.0 µM 58.9% | [2]; [7] -1% | [2]; [8] 9% | [3]; [7] 2% | [3]; [8] 8% | [4]; [7] -2% | [4]; [8] -7% | [4]; at 50.0 µM 15.4% | [5]; [7] -2% | [5]; [8] 0% | [6]; [7] -2% | [6]; [8] 4%

O=C(N=Nc1cccc(Cl)c1)NNc1cccc(Cl)c1
active: [1]; [8] 98% | [1]; at 50.0 µM 85.8% | [2]; [8] 99% | [2]; at 50.0 µM 90.6% | [3]; [8] 91% | [3]; at 50.0 µM 83.2% | [4]; [8] 99% | [4]; at 50.0 µM 83.5% | [5]; [8] 99% | [5]; at 50.0 µM 86.3% | [6]; [8] 98% | [6]; at 50.0 µM 85.4%
inactive: [1]; [7] 12% | [2]; [7] -11% | [3]; [7] -9% | [4]; [7] 26% | [5]; [7] -24% | [6]; [7] -6%

O=[N+]([O-])c1cccc(/C=N/Nc2ccc3ccccc3n2)c1O
active: [1]; at 50.0 µM 98% | [2]; at 50.0 µM 98.8% | [3]; at 50.0 µM 97.4% | [4]; at 50.0 µM 93.3% | [5]; at 50.0 µM 97.8% | [6]; at 50.0 µM 97.5%
inactive: [1]; [7] 30% | [1]; [8] 20% | [2]; [7] 1% | [2]; [8] -23% | [3]; [7] 26% | [3]; [8] 24% | [4]; [7] 1% | [4]; [8] 3% | [5]; [7] 2% | [5]; [8] 7% | [6]; [7] 16% | [6]; [8] 14%

COc1ccc(CN2CCCN(Cc3ccc(OC)cc3OC)C2c2cccc([N+](=O)[O-])c2O)c(OC)c1
active: [1]; at 50.0 µM 70.8% | [3]; at 50.0 µM 77.5% | [6]; [8] 70%
inactive: [1]; [7] 16% | [1]; [8] 61% | [2]; [7] 11% | [2]; [8] 29% | [2]; at 50.0 µM 29.8% | [3]; [7] 8% | [3]; [8] 20% | [4]; [7] 5% | [4]; [8] 27% | [4]; at 50.0 µM 54.1% | [5]; [7] -5% | [5]; [8] 31% | [5]; at 50.0 µM 7.65% | [6]; [7] 16% | [6]; at 50.0 µM 51.4%

O=C(OC12CCCCC1CCCC2)c1ccc([N+](=O)[O-])cc1 (stereo not given)
active: [1]; [8] 98% | [1]; at 50.0 µM 98% | [2]; [8] 99% | [2]; at 50.0 µM 99.5% | [3]; [8] 99% | [3]; at 50.0 µM 99.1% | [4]; [8] 99% | [4]; at 50.0 µM 99.5% | [5]; [8] 99% | [5]; at 50.0 µM 99.4% | [6]; [8] 98% | [6]; at 50.0 µM 99.2%
inactive: [1]; [7] 28% | [2]; [7] 29% | [3]; [7] 32% | [4]; [7] 11% | [5]; [7] 33% | [6]; [7] 44%
